# Most compounds without a hit are left out; they make up all but 18% or so of the library.
# TGFb inhibitor – qHTS for Inhibitors of TGF-b | 410,000 compounds, 1.2% hits | HepG2 CAGA-GFP TGF-b/SMAD3 reporter, GFP fluorescence, 18 h; TGF-beta stimulated, 500 pg/mL final | AID 588855, 2011 | Potency, µM (series often up to 46.1 µM), for inactives: top-dose activity, negative = inhibition, most hits filed as inhibitors; note: potency is the fitted concentration of half-maximal effect; % is set by controls: 0 for no effect and ±100 for the full control effect; nearly all actives have a fitted effect of over 65% in size
#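 HEPG2 CAGA-GFP, 1000 cells/well; 2 h settle, 37 C; cpd via pin tool; TGF-b 500 pg/mL final; 18 h, 37 C; GFP imaging ex488/em500-530; %Activity normalised to -TGF-b and +DMSO controls; CRC fit, curve class.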
# DT40 TDP1 CPT – qHTS for Inhibitors of human tyrosyl-DNA phosphodiesterase 1 (TDP1): qHTS in cells in presence of CPT; chicken DT40 Tdp1-/-;hTDP1 cells + 20 nM CPT, ATP luminescence, 48 h; Potency, µM (series often up to 46.2 µM), for the others: at the highest dose activity change, negative = growth inhibition, actives largely listed as inhibitors; 420,000 compounds, 12% hits; AID 686979, 2013; note: potency is the fitted concentration of half-maximal effect; % is set by controls: 0 for no effect and ±100 for the full control effect; nearly all actives have a fitted effect of over 55% in size
#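 Chicken DT40 Tdp1-/- cells stably complemented with human TDP1 were seeded at 400 cells/well in medium containing 20 nM camptothecin, exposed to pin-transferred compounds, and grown at 37 °C for at least 48 hr. Viability was read as ATP luminescence.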
# TDP1 cell noCPT – qHTS for Inhibitors of human tyrosyl-DNA phosphodiesterase 1 (TDP1): qHTS in cells in absence of CPT; DT40 Tdp1-/- hTDP1 cells, no CPT, ATP luminescence, 48 h; Potency, µM (series often up to 46.2 µM), inactives show at the highest dose activity change, negative = growth inhibition, usual class: inhibitors; 420,000 compounds, 15% hits; note: potency is the fitted concentration of half-maximal effect; % is set by controls: 0 for no effect and ±100 for the full control effect; nearly all actives have a fitted effect of over 55% in size
#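 Cells were dispensed at 400 per well, compounds added by pin tool, plates incubated ≥48 hr at 37 °C, then CellTiter-Glo added for 30 min at room temperature before luminescence reading. Line: DT40 Tdp1-/- complemented with hTDP1; camptothecin omitted.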
# HepG2 tox – qHTS for Inhibitors of TGF-b: Cytotox Counterscreen; HepG2 CAGA-GFP viability, ATP luminescence, 18 h; Potency, µM (doses to about 46.1 µM), for the others: at the highest dose activity change, negative = cytotoxicity, most hits filed as cytotoxic; 410,000 compounds, 0.76% hits; note: potency is the fitted concentration of half-maximal effect
#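 CellTiter-Glo luminescence gave cytotoxicity after 18 hours at 37 degrees C. The cells were HepG2 CAGA-GFP in 1% FBS DMEM, stimulated with 500 pg/mL TGF-beta after compound addition. %Activity was normalised to no-cell wells (complete cell-killing) and DMSO (no toxicity), and curves were fitted and classified.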
# TDP1 block – qHTS Assay for Inhibitors of Tyrosyl-DNA Phosphodiesterase (TDP1) | Tyrosyl-DNA phosphodiesterase 1 (Homo sapiens), Q9NUW8 | recombinant TDP1, AlphaScreen DNA substrate cleavage | Potency, µM (series often up to 130 µM), for inactives: at the highest dose activity change, negative = inhibition, most hits filed as inhibitors | 350,000 compounds, 0.28% hits; note: potency is the fitted concentration of half-maximal effect; % is set by controls: 0 for no effect and ±100 for the full control effect; nearly all actives have a fitted effect of over 40% in size
# Target sequence (Q9NUW8 whole entry, looked up): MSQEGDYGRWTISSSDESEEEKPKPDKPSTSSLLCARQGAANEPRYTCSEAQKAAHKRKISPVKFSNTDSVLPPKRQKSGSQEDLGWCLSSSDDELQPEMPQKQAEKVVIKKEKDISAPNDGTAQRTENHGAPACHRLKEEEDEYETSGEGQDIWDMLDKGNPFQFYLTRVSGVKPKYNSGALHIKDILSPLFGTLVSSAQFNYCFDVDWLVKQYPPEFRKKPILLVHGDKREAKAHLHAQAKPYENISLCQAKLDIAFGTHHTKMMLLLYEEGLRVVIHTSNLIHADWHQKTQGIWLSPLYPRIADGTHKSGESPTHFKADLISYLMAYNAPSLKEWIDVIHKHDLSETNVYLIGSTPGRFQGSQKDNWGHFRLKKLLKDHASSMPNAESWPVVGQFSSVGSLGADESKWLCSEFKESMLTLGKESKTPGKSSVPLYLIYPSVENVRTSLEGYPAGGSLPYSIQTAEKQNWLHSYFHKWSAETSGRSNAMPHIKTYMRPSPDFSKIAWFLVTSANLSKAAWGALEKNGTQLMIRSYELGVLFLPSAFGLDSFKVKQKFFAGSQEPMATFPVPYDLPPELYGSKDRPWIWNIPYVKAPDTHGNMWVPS
#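 AlphaScreen read-out: signal falls as enzyme removes the 3' tyrosine-FITC from a 5'-biotinylated DNA oligo (15 nM, 5 min, RT). Enzyme was E. coli-made recombinant Tdp1 at 1 nM, exposed to compound for 15 min beforehand; beads 10 ug/ml, 10 min.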
# IL-1B inflam inh – qHTS for Inhibitors of Inflammasome Signaling: IL-1-beta AlphaLISA Primary Screen | 360,000 compounds, 4.7% hits | THP-1 LPS/ATP IL-1B secretion, AlphaLISA, 16 h; hits give low values | activity change, % at 57.5 µM; in the data active = activity change below about -50%; inconclusive = mostly about -30% to -49%; note: % is set by controls: 0 for no effect and ±100 for the full control effect
#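 THP-1 cells pretreated 1 hr with compounds (up to 57.5 uM final), then stimulated with LPS (250 ng/mL final) plus ATP (1.25 mM final); secreted IL-1B measured by AlphaLISA after 16 hr, decreased signal indicating inhibition.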
# * = called active by the depositor; ? = inconclusive; nt = no result given; ! = a repeat was not active; [ ] = dose if it differs, or a comment. Unless noted, calls come from the whole dose curve; as a rule, active = well fitted curve in the direction sought with a large enough effect; inconclusive = small, poorly fitted or top-dose-only effect, or another doubt; inactive = no such curve, though single readings can be large; an effect the other way counts as inactive or inconclusive.
SMILES,TGFb inhibitor,DT40 TDP1 CPT,TDP1 cell noCPT,HepG2 tox,TDP1 block,IL-1B inflam inh
COc1ccc(/C=C/C(=O)c2cc(C(=O)/C=C/c3ccc(OC)cc3)c(O)cc2O)cc1,nt,?,11µM*,nt,nt,nt
COc1cc(C(C)=O)ccc1OCC(=O)N1CCC(Cc2ccccc2)CC1,-14%,?,?,-13%,nt,-10
COC(=O)c1sccc1NC(=O)Nc1ccc(OC)cc1,-4%,-3%,8%,-19%,1%[56.1 µM],-7
CCCC(=O)Nc1nnc(S(=O)(=O)N(C)Cc2ccc(Cl)cc2)s1,-18%,-19%,-8%,0%,0%,nt
C[C@H](NC(=O)C[C@@H]1CC[C@H]2[C@@H](COC[C@H](O)CN2Cc2ccc(C(F)(F)F)cc2)O1)c1ccccc1,nt,18µM*,21µM*,nt,nt,1
Cc1cccc(CN(C)C)c1CC(O)(c1ccccc1)c1ccccc1,-2%,?,?,0%,nt,-4
OCCNCCCOc1cc(Cl)ccc1Cl,9%,?,18µM*,-11%,5%,-2
Cc1cccc(-c2c3c(=O)n(C)c(=O)n(C)c3cn2C2CCCCC2)c1,-2%,?,16µM*,-12%,6%,-1
O=C(NC1CCN(Cc2ccccc2)C1)c1cnn(-c2ncc3c(n2)-c2ccccc2CC3)c1C1CC1 (configuration not stated),nt,7%[9.04 µM],-17%,nt,nt,nt
COC(C)=O,nt,7%,-2%,nt,8%,nt
COc1ccc(CCn2c(=S)[nH]c(=O)c3cccnc32)cc1OC,nt,0.22µM*,0.1µM*,nt,nt,nt
Cc1nn(S(=O)(=O)c2ccc(C(C)C)cc2)c(C)c1S(=O)(=O)N1CCCCC1,9%,-9%,8%,3%,-1%,nt
CC(C)(C)c1ccc(/C=C/C(=O)c2ccc(NC3=NCCCS3)cc2)cc1,?,23µM*,?,-91%,1%,-100*
Cn1c(=O)c2c3c(sc2n2c(SCC(=O)c4ccccc4)nnc12)COC(C)(C)C3,nt,nt,nt,nt,5%,nt
COC(=O)c1cc(=O)n(Cc2cccs2)c(=Nc2ccccc2)s1,?,-12%,-27%,-33%,8%,-1
CC1CCN2c3cc(Cl)ccc3CC3(C(=O)OC(C)(C)OC3=O)C2C1 (configuration not stated),-2%,-3%,-28%,-14%,0%,nt
O=C(NC(=S)N1CCCC1)c1ccccc1F,4%,-7%,-17%,16%,1%,-4
O=C(CSc1nc2cc(Cl)ccc2s1)Nc1cccc(S(=O)(=O)N2CCOCC2)c1,0%,?,21µM*,-1%,-1%,28
CNc1ccccc1C(=O)N1CCc2c([nH]c3ccccc23)C1=O,nt,?,-26%,nt,-1%[56.1 µM],nt
Cc1c(C#N)c(NC(=O)CCl)n(Cc2ccc(F)cc2)c1C,18µM*,5.2µM*,5.8µM*,11µM*,8%,-77*
CCOc1ccccc1N(C(=O)c1snc(C(N)=O)c1N)C(C(=O)NCc1ccccc1)c1ccc(O)cc1 (configuration not stated),-14%,23µM*,?,-9%,15%,-67*
CCOC(=O)c1c(N)sn(-c2ccccc2C)c1=S,-18%,23µM*,26µM*,-11%,-3%,-24
CN(CC(=O)Nc1cccc(C(F)(F)F)c1)S(=O)(=O)c1ccc2[nH]c3c(c2c1)CCCC3,?,?,?,-80%,4%,nt
O=C(CNC(=O)c1ccccc1Cl)OCc1cc(=O)n2nc(C3CC3)sc2n1,-13%,4%,-9%,-14%,5%,nt
Cc1nc(N)c(Cc2ccc(Cl)cc2Cl)c(N)n1,11%,12µM*,8.2µM*,4%,3%,2
SMILES,TGFb inhibitor,DT40 TDP1 CPT,TDP1 cell noCPT,HepG2 tox,TDP1 block,IL-1B inflam inh
CCCc1nc2ccccc2c(C(=O)OCC(=O)Nc2ccc(S(=O)(=O)N3CCOCC3)cc2)c1CC,?,16µM*,16µM*,-4%,3%,-67*
COC(=O)c1ccc2nc(-c3ccc(OC)c(OC)c3)c(CC3CCCCC3)n2c1,?,?,18µM*,-6%,nt,28
COc1ccc(-c2cc(C(=O)NCC3CCCO3)c3ccccc3n2)cc1 (configuration not stated),-9%,?,?,-29%,-2%,6
O=C(CCC(=O)N1CC2CCCN2c2ccccc21)NCc1cccc(Cl)c1 (configuration not stated),?,15µM*,7.3µM*,-25%,11%,nt
O=C(Cn1ccc2ccccc2c1=O)N1CCN(c2cccc(Cl)c2)CC1,-5%,-13%,?,-17%,4%,-2
C#CCNC(=O)C[C@@H]1C[C@@]2(C(=O)OC)CCCCC=C2N(Cc2ccc(Cl)cc2Cl)C1=O,nt,?,18µM*,nt,nt,-19
CCc1ccc(C2/C=C\CNC(c3ccccc3)C(=O)N2Cc2ccc(C)cc2)cc1 (configuration not stated),?,nt,nt,-42%,10%,nt
CCc1c(C)sc2nc(C(C)C)nc(SCC(=O)N3CCc4ccccc4C3)c12,-15%,?,21µM*,1%,6%,-67*
COc1ccc2c(c1OC)OCC2C (configuration not stated),?,?,18µM*,-13%,nt,14
CC1C(=O)N(Cc2cn(CCC3OCCO3)nn2)CCS(=O)(=O)N1Cc1ccc(-c2cccc(CO)c2)cc1 (configuration not stated),-4%,6%,-5%,1%,nt,1
Clc1cccc(CNc2ccn3nc(-c4cccc(OCc5ccccc5)c4)cc3n2)c1,-19%,?,?,-21%,nt,-27
CN(Cc1cccs1)C(=O)COc1cccc2c1OC(C)(C)C2,4%,?,-28%,-14%,1%,4
Cc1cc(Cl)ccc1OCCCC(=O)NO,22%,8.2µM*,18µM*,-68%,5%,-11
CC(=O)NN1C(=O)/C(=C/c2ccc(Br)o2)SC1=S,32%,?,?,22%,?,-8

# Assay outcomes (PubChem BioAssay)
